Experimental findings from PubChem BioAssay (Tox21) are described below.

Active and inactive are the calls of the source. Entries that show only a call come without a potency. The call rests on the fitted dose curve; in most records, active means well fitted cell-killing curve with a large enough effect in the repeat runs; inconclusive means weak or mixed curves, or effect the other way; inactive means flat fitted curve, though single readings scatter.

This test can be described thus: qHTS assay to identify small molecule HDAC inhibitors - cell viability counter screen (AID 1259365). Further: nearly all actives have a fitted effect of over 50% in size. Particulars: HCT-116 viability, CellTiter-Glo ATP luminescence, 2 h; series mostly up to 92.4 µM. The text has this:
U.S. Tox21 Program National Center for Advancing Translational Sciences [NCATS] NIH Chemical Genomics Center [NCGC] U.S. Environmental Protection Agency [EPA] National Institutes of Environmental Health Sciences [NIEHS] National Toxicology Program [NTP] U.S. Food and Drug Administration [FDA] Tox21 Assay Overview: Histone deacetylases (HDACs) are a group of epigenetic enzymes that regulate gene expression by histone deacetylation. HDACs are capable of introducing epigenetic modifications and such aberrations contribute to the onset and progression of several human diseases, thus making HDACs a popular therapeutic target. For identifying endogenous class I/II HDAC inhibitors a homogenous, luminogenic HDAC I/II cell based assay was used to measure the relative activity of class I and II HDACs from cells. Wild type HCT-116 cells were used to screen Tox21 compound libraries for identifying class I/II HDAC inhibitors.
Tox21 Assay Protocol Summary: HCT-116 cells were dispensed at 1,500 per well in 5uL of culture medium into white solid bottom 1536-well plates (Greiner Bio-One, Monroe, NC) using a Multidrop Combi (Thermo Scientific, Waltham, MA) dispenser. The assay plates were incubated at 37 C and 5% CO2 for an overnight, and then 23nL of compounds dissolved in DMSO and positive control were transferred using a Pintool station (Wako, San Diego, CA). The assay plates were incubated at 37C and 5% CO2 for 2hr. After compound treatment, 4uL of CellTiter-Glo reagent (Promega Corporation, Madison, WI) was added to each well of the assay plates using Flying Reagent Dispenser (FRD, Aurora Discovery, San Diego, CA) and incubated the assay plates at room temperature for 30min. The luminescence signal was quantified using a ViewLux plate reader (Perkin Elmer, Shelton, CT).
In the case of `CCC(C)(C)C(=O)OC1=C(c2ccc(Cl)cc2Cl)C(=O)OC12CCCCC2`, the Potency result is “inactive”.

On to `C[C@H]1O[C@@H](O[C@H]2[C@@H](O)C[C@H](O[C@H]3[C@@H](O)C[C@H](O[C@H]4CC[C@@]5(C)[C@H](CC[C@@H]6[C@@H]5CC[C@]5(C)[C@@H](C7=CC(=O)OC7)CC[C@]65O)C4)O[C@@H]3C)O[C@@H]2C)C[C@H](O)[C@@H]1O`, for which the Potency result is “inactive”.

Turning to `COc1cccc(C(=O)CCN[C@@H](C)[C@H](O)c2ccccc2)c1`, the Potency entry was “inactive”.

Consider `O=[N+]([O-])c1cc([N+](=O)[O-])c2ccccc2c1`, for which the Potency result is “inactive”.

Turning to `CC(C)(C)OO`, the Potency result is “inactive”.

As for `CC(=[OH+])/C=C(/C)[O-].CC(=[OH+])/C=C(\C)[O-].CC(=[OH+])/C=C(\C)[O-].[Fe]`, the Potency entry is “inactive”.

In the case of `O=[N+]([O-])c1c2ccccc2cc2ccccc12`, the Potency result is “inactive”.

With `Cc1cc(Cl)ccc1O[C@H](C)C(=O)O`, the Potency entry is “inactive”.

Turning to `CCCSP(=O)(OCC)SCCC`, the Potency entry is “inactive”.

With `O=C(Nc1ccc2[nH]ccc2c1)c1cc2cc(F)ccc2n1Cc1cccc(F)c1`, the Potency result was “inactive”.

Take `CCCCN(CCCC)C(=S)[S-].CCCCN(CCCC)C(=S)[S-].[Zn+2]`: the Potency entry was “inactive”.

For `c1cc[c]([Sb]([c]2ccccc2)[c]2ccccc2)cc1`, the Potency entry is “inactive”.

Turning to `CCOc1cc(C(C)(C)C)ccc1C1COC(c2c(F)cccc2F)=N1` (stereo not given), the Potency result was “inactive”.

Regarding `Oc1c(Cl)c(Cl)cc(Cl)c1Cl`, the Potency result was “inactive”.

`O=[N+]([O-])O.O=[N+]([O-])O.[Cd]`: the Potency entry was “inactive”.

On to `BrCC(Br)c1ccccc1` (stereo not given), for which the Potency result is “inactive”.

On to `CCCCCCCCc1ccc(O)cc1`, for which the Potency entry is “inactive”.

In the case of `Brc1c(Br)c(Br)c(Oc2c(Br)c(Br)c(Br)c(Br)c2Br)c(Br)c1Br`, the activity change, negative = cytotoxicity is 2.12% [at 19 µM] (inactive).

`CCCCOCN(C(=O)CCl)c1c(CC)cccc1CC`: the Potency entry is “inactive”.

In the case of `C[C@@H]1O[C@@H](O[C@@H]2C=C3CC[C@@H]4[C@H](CC[C@]5(C)[C@@H](c6ccc(=O)oc6)CC[C@]45O)[C@@]3(C)CC2)[C@H](O)[C@H](O)[C@H]1O`, the Potency result is “inactive”.

For the compound `CC(C)Oc1cccc(NC(=O)c2ccccc2C(F)(F)F)c1`, the Potency entry is “inactive”.

`O=C1NCN(c2ccccc2)C12CCN(CC1COc3ccccc3O1)CC2` (stereo not given): the Potency entry was “inactive”.

Take `Cc1cccc(OP(=O)(Oc2cccc(C)c2)Oc2cccc(C)c2)c1`: the Potency result is “inactive”.

Turning to `CCC(C)c1cc(C(C)(C)C)cc(-n2nc3ccccc3n2)c1O` (stereo not given), the Potency entry was “inactive”.

With `ClC1=C(Cl)C2(Cl)C3C(Cl)C=CC3C1(Cl)C2(Cl)Cl` (stereo not given), the Potency entry was “inactive”.

On to `ClC1=C(Cl)[C@]2(Cl)[C@@H]3[C@@H](Cl)[C@@H](Cl)C[C@@H]3[C@@]1(Cl)C2(Cl)Cl`, for which the Potency entry is “inactive”.

On to `C[C@@H](Oc1ccc(Cl)cc1Cl)C(=O)O`, for which the Potency result was “inactive”.

With `CC(C)CCCCCOC(=O)c1ccccc1C(=O)OCCCCCC(C)C`, the Potency entry was “inactive”.

Consider `Cn1cc(C2=C(c3cn(C4CCN(Cc5ccccn5)CC4)c4ccccc34)C(=O)NC2=O)c2ccccc21`, for which the Potency entry is “inactive”.

In the case of `O=[N+]([O-])c1cc(Cl)ccc1Cl`, the Potency entry is “inactive”.

On to `CC(C)N1C(=O)N(c2ccccc2)CSC1=NC(C)(C)C`, for which the Potency result was “inactive”.

Consider `Oc1ccc(I)cc1`, for which the Potency entry was “inactive”.

As to `CCCCCCCCCCBr`, the Potency entry is “inactive”.

On to `ClC1=C(Cl)[C@]2(Cl)[C@@H]3[C@@H](Cl)[C@H](Cl)C[C@@H]3[C@@]1(Cl)C2(Cl)Cl`, for which the Potency entry is “inactive”.

Take `N#CCc1ccc(Cl)cc1`: the Potency result is “inactive”.

In the case of `Oc1cc(Cl)c(Cl)c(Cl)c1`, the Potency entry is “inactive”.

With `CCOCCOC(C)=O`, the Potency result was “inactive”.

In the case of `COc1cc(C=O)cc2c1[C@H](COC(N)=O)[C@]1(OC(C)=O)ON2C[C@H]2[C@@H]1N2C(C)=O`, the Potency entry was “inactive”.

Take `C=CCC1=C(C)C(OC(=O)C2C(C=C(C)C)C2(C)C)CC1=O` (stereo not given): the Potency result was “inactive”.

As to `N#C/C=C/C#N`, the Potency entry is “inactive”.
